# According to ChEMBL document CHEMBL1157539, “Thousands of chemical starting points for antimalarial lead identification” (Nature, 2010):
# Assays:
# Type in all cases: functional
# [1] = system: Plasmodium falciparum; test: GSK_TCMDC: Inhibition of Plasmodium falciparum 3D7 in whole red blood cells, using parasite LDH activity as an index of growth. Test compounds present at 2uM
# [2] = system: Plasmodium falciparum; test: GSK_TCMDC: Inhibition of Plasmodium falciparum Dd2 in whole red blood cells, using parasite LDH activity as an index of growth. Test compounds present at 2uM
# [3] = system: HepG2; test: GSK_TCMDC: Percent inhibition of human HepG2 cell line. Test compounds present at 10uM.
Compound,Inhibition [1],Inhibition [2],Inhibition [3]
CN1CCN(S(=O)(=O)c2cccc(Nc3nccc(N(C)c4ccc5c(c4)nc(NC(=O)c4cccs4)n5C)n3)c2)CC1,99%,59%,25%
O=c1nc(C=Cc2ccc(Br)cc2)oc2ccccc12,97%,66%,0%
O=C(Nc1ccc(Cl)cc1)NC1CCN(CCCCCNC(=O)C2CC2c2ccc(Cl)c(Cl)c2)CC1 (stereo unspecified),100%,18%,51%
Cc1sc2ccc(Cl)cc2c1S(=O)(=O)Nc1ccc2nccc(N3CC(C)NC(C)C3)c2c1.Cl (stereo unspecified),100%,100%,17%
Br.C=CCc1cccc(OC)c1OCCCON1C(=N)N=C(N)NC1(C)C,94%,95%,58%
CC(C)(C)c1ccc(NC(=O)c2cccc(CN3CCCN(Cc4cccc(O)c4)CC3)c2)cc1.O=C(O)C(F)(F)F,100%,69%,97%
CC(=O)Nc1ccc(S(=O)(=O)N(Cc2cccc(Oc3ccccc3)c2)C2CCN(C/C=C(\C)CCC=C(C)C)CC2)cc1,100%,99%,22%
CCc1cc(I)c2c(c1)C(NCCCNc1cc(=O)c3ccccc3[nH]1)CCN2.CS(=O)(=O)O (stereo unspecified),89%,32%,19%
Cc1ccc(Cc2c[nH]c(NCCSCc3ccc(CN(C)C)s3)nc2=O)cn1,95%,0%,3%
N#Cc1ccc(N2CCN(Cc3ccc(-c4ccc(-c5nc6cc(C(F)(F)F)ccc6[nH]5)cc4)cc3)CC2)nc1.O=C(O)C(F)(F)F,100%,90%,19%
COCC(C)n1c(C)cc(C(=O)CSc2nnc(Nc3ccccc3)s2)c1C (stereo unspecified),97%,98%,0%
O=C(Nc1ccc(Cn2ncc(N3CCCNCC3)c(Cl)c2=O)cc1)Nc1cc(F)cc(C(F)(F)F)c1.O=C(O)C(F)(F)F,100%,44%,35%
O=C(Nc1ccc(Cl)cc1)Nc1cccc(-c2cccc(-c3nc4ccccc4[nH]3)c2)c1,100%,56%,70%
Cl.O=C1CSc2ccc(CNC3CCN(CCc4c(Cl)cnc5ccc(Cl)cc45)CC3)nc2N1,100%,92%,25%
C=C[C@]1(C)C[C@@H](OC(=O)CSC2CN3CCC2C3)[C@@]2(C)C3C(=O)CC[C@@]3(CC[C@H]2C)[C@@H](C)[C@@H]1O.Cl (stereo partly specified),91%,75%,18%
COc1ccc(Cn2c(Nc3cccc(C(F)(F)F)c3)nc3cc(C(=O)NC4CC4)cnc32)cc1Cl,94%,96%,0%
N=C(N)Nc1nc(-c2ccc(NCc3ccc(CNc4cccc(-c5csc(NC(=N)N)n5)c4)cc3)cc2)cs1,100%,99%,11%
CN(C)c1cc(C(=O)N[C@@H](Cc2ccccc2)[C@H](O)CNC2CCCCC2)cc2[nH]ccc12.O=CO,98%,97%,10%
COc1ccc(C(=O)Nc2nonc2-c2ccc(OC)c(OC)c2)cc1Cl,97%,97%,6%
CSc1nc2nc(C)c(Cc3cccc(F)c3)c(C)n2n1,87%,45%,3%
CN1CCCN(Cc2cccc(-c3cccc(NC(=O)c4cccc(C#N)c4)c3)c2)CC1.O=C(O)C(F)(F)F,95%,33%,18%
COc1ccc2nc3cc(Cl)ccc3c(NCCCCNc3c4ccc(Cl)cc4nc4ccc(OC)cc34)c2c1,99%,99%,20%
COc1cc2nc(N3CCN(C(=O)c4ccco4)CC3)nc(NCc3ccccc3)c2cc1OC,100%,99%,16%
CCCCCN1CCCC(NS(=O)(=O)c2cccc(C(=O)Nc3cccc(C(F)(F)F)c3)c2)C1.O=C(O)C(F)(F)F (stereo unspecified),86%,5%,22%
CCCCCCCn1c(=N)n(CC(O)c2ccc(Cl)c(Cl)c2)c2ccccc21.Cl (stereo unspecified),98%,100%,99%
Cn1cccc1C(=O)C(=O)Nc1ccc(-c2ccc(-c3nc4cc(F)ccc4[nH]3)cc2)cc1,92%,33%,44%
Cc1ccc(-c2cc3nc4c(c(NCCCn5ccnc5)n3n2)CCC4)cc1,94%,21%,22%
